# Bioassay records as filed in PubChem BioAssay.
# DT40 TDP1 no CPT: qHTS for Inhibitors of human tyrosyl-DNA phosphodiesterase 1 (TDP1): qHTS in cells in absence of CPT | 420,000 tested, 15% active | DT40 Tdp1-/- hTDP1 cells, no CPT, ATP luminescence, 48 h | Potency, µM (highest dose often 46.2 µM), without a hit: at the top dose activity change, negative = growth inhibition, usual class: inhibitors; also: potency is read from the fitted curve at half-maximal effect; nearly all actives have a fitted effect of over 55% in size
#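 A cellular qHTS used chicken DT40 cells lacking endogenous Tdp1 but carrying stably transfected human TDP1. Compounds were applied without camptothecin, and cell growth kinetics were judged by ATP-dependent luminescence after ≥48 hr.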
# TDP1 cell CPT: qHTS for Inhibitors of human tyrosyl-DNA phosphodiesterase 1 (TDP1): qHTS in cells in presence of CPT; 420,000 tested, 12% active; chicken DT40 Tdp1-/-;hTDP1 cells + 20 nM CPT, ATP luminescence, 48 h; Potency, µM (top dose mostly 46.2 µM), for the others: at the highest dose activity change, negative = growth inhibition, actives largely listed as inhibitors; also: potency is read from the fitted curve at half-maximal effect; nearly all actives have a fitted effect of over 55% in size
#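 Chicken DT40 Tdp1-/- cells stably complemented with human TDP1 were seeded at 400 cells/well in medium containing 20 nM camptothecin, exposed to pin-transferred compounds, and grown at 37 °C for at least 48 hr. Viability was read as ATP luminescence.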
# ALOX12 inh: Primary qHTS assay for inhibitors of human arachidonate 12S-lipoxygenase (ALOX12): Round 2. Polyunsaturated fatty acid lipoxygenase ALOX12 (Homo sapiens), P18054. purified 12hLO, xylenol orange hydroperoxide absorbance. Potency, µM (titrated, usually from 108 µM), for the others: top-dose activity change, negative = inhibition, actives largely listed as inhibitors. 580,000 tested, 1.1% active. AID 1671190, 2021; also: potency is read from the fitted curve at half-maximal effect
# Target sequence (P18054 whole entry, looked up): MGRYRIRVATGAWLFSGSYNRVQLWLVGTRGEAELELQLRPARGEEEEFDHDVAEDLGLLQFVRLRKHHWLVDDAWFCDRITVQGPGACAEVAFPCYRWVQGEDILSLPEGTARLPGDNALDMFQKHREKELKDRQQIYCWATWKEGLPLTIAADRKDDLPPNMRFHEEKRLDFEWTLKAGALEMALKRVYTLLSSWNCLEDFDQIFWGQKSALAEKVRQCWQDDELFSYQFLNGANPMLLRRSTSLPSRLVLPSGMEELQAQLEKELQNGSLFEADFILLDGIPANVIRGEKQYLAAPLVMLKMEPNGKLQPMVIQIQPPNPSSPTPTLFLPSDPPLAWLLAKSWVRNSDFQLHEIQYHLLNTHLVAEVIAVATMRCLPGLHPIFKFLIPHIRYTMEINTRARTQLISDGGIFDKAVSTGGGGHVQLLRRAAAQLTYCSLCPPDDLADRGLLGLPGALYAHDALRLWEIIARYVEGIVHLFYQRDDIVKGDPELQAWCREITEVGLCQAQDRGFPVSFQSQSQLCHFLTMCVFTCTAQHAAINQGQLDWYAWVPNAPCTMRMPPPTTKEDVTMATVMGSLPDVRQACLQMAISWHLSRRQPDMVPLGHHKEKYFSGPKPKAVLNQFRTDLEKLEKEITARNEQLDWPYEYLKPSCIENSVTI
#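 Purified human 12hLO at 150 nM in 25 mM Hepes, 0.01% Triton X-100, pH 7.0, preincubated 15 min at room temperature with compound. Reaction started with 40 uM arachidonic acid, 30 min at room temperature. Hydroperoxide measured by Fe-xylenol orange, 573/405 nm absorbance ratio.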
# HT1080NT lethal: qHTS for induction of synthetic lethality in tumor cells producing 2HG: qHTS for the HT-1080-NT fibrosarcoma cell line; Potency, µM (top dose mostly 46.1 µM), for the others: at the highest dose activity, negative = less viability, usual class: cytotoxic; AID 686970, 2013; 360,000 tested, 1.6% active; HT-1080-NT fibrosarcoma viability, CellTiter-Glo ATP luminescence, 48 h;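 also: NT is the 2HG producing partner of a matched IDH1 knockdown line; potency is read from the fitted curve at half-maximal effect; 0% = DMSO-treated cells and -100% = media-only wells without cells; nearly all actives have a fitted effect of over 55% in size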
#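 750 cells/well, RPMI + 5% FBS; 2 h settle, compound pin-transfer, 48 h at 37 degrees C. CellTiter-Glo 10 min RT, luminescence. Normalized to DMSO and media-only wells.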
# HT1080 IDH1KD tx: qHTS for induction of synthetic lethality in tumor cells producing 2HG: qHTS for the HT-1080-IDH1KD cell line. HT-1080 IDH1 knockdown viability, ATP luminescence, 48 h. Potency, µM (titrated, usually from 46.1 µM), without a hit: top-dose activity, negative = toxicity, actives largely listed as cytotoxic. 360,000 tested, 2% active. AID 686971, 2013;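 also: potency is read from the fitted curve at half-maximal effect; 0% = DMSO wells and -100% = cell-free medium wells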
#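 Cytotoxicity counter-line: IDH1KD HT-1080, 48 h, CellTiter-Glo. Curves classed by r2, magnitude and activity.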
# IL-1B inflam inh: qHTS for Inhibitors of Inflammasome Signaling: IL-1-beta AlphaLISA Primary Screen | AID 743279, 2014 | THP-1 LPS/ATP IL-1B secretion, AlphaLISA, 16 h; active compounds read low | 360,000 tested, 4.7% active | activity change, % at 57.5 µM; in the data active = activity change below about -50%; inconclusive = mostly about -30% to -49%
#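 THP-1 cells pretreated 1 hr with compounds (up to 57.5 uM final), then stimulated with LPS (250 ng/mL final) plus ATP (1.25 mM final); secreted IL-1B measured by AlphaLISA after 16 hr, decreased signal indicating inhibition.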
# The depositor's hits bear a star; i = inactive; ? = inconclusive; . = no result shown; [ ] = remark or other dose. This is one part of a sample in which hits are shown more often than they occur. Unless noted, calls follow the shape of the dose curve; as a rule, active = well fitted curve in the direction sought with a large enough effect; inconclusive = small, poorly fitted or top-dose-only effect, or another doubt; inactive = no such curve, though single readings can be large; an effect the other way counts as inactive or inconclusive. Unless noted, % is scaled to controls: 0 for no effect and ±100 for the full control effect.
SMILES,DT40 TDP1 no CPT,TDP1 cell CPT,ALOX12 inh,HT1080NT lethal,HT1080 IDH1KD tx,IL-1B inflam inh
C[C@H]1C=C(C(=O)NCc2nc3ccccc3[nH]2)O[C@@H](OCc2ccc(CO)cc2)C1,-17%,-21%,8%,-18%,-3%,-15
O=C(NCCCN1CCCC1)c1cc(Sc2ccc(F)cc2)nc2ccccc12,-21%,-21%,-15%,21µM*,26µM*,-52*
COc1cccc(N2CCN(c3ncnc4c3cnn4-c3ccc(C)cc3C)CC2)c1,2.6µM*,1.8µM*,-13%,23µM*,?,-79*
CC1=NN(/C(=N\c2nnc(C)s2)Nc2ccc(C)cc2)[C@H](c2ccc(C)cc2)S1,?,?,-7%,-4%,-7%,-7
Cc1cc(C(=O)COC(=O)c2ccccc2O)c(C)n1CC1CCCO1 (stereo not given),-25%,?,-11%,-3%[9.24 µM],?,-7
CCC(C)c1ccc(NC(=O)c2ccccc2OC)cc1 (stereo not given),.,.,7%,.,.,.
COc1ccc(C(=O)NC(=S)NC(C)(C)C)cc1Br,23µM*,?,8.9µM*,4%,-5%,-27
CC(C)N(Cc1ccccc1)C(=O)c1nc(-c2ccc(Cl)cc2)n2c1CCCCC2,18µM*,9.2µM*,?,.,.,.
CN(Cc1ccccc1)C(=O)c1ccc2c(c1)N(Cc1ccc(Cl)cc1)C(=O)c1ccccc1S2=O (stereo not given),16µM*,16µM*,?,.,.,.
CCOC(=O)C(C)N1C(=O)S/C(=C/c2ccc3c(c2)n(C)c(=O)n3C)C1=O (stereo not given),?,?,-4%,6%,4%,-27
O=C(NC1CCCCC1)C1(c2cccc(Cl)c2)CCC1,.,.,-6%,.,.,.
CN(C)CC1(O)CCC2(CCN(C(=O)CCc3nc(-c4ccccc4)no3)CC2)CC1,.,.,51%,.,.,.
O=C(Cn1c(=O)n(-c2ccccc2)c(=O)c2sc3ccccc3c21)N1CCCC1,-12%,-24%,-16%,.,.,.
Cc1cccc(NC(=O)c2ccccc2SCc2ccc(F)cc2)n1,15µM*,?,-2%,-6%,8%,16
c1ccc(-c2csc3ncnc(NCc4ccccn4)c23)cc1,9.2µM*,12µM*,143%,-5%,-2%,41
CSc1ccc(CCNC(=O)c2ccc3c(Cl)c4c(nc3c2)CCCC4)cc1,23µM*,?,-17%,.,.,.
Fc1ccc(Nc2nc(-c3ccccc3)no2)cc1,.,.,2%,.,.,.
CC1CCCN1c1ccnc2cc(Cl)ccc12 (stereo not given),16µM*,29µM*,0%,-12%,-14%,-1
CC(=O)Nc1ccc(CN2CCn3c(nn(-c4ccc(Cl)cc4)c3=O)C2)cc1,.,.,1%[6.33 µM],.,.,.
CN(C)CCCCCCNc1nccc(N2CCN(C)CC2)n1,20µM*,10µM*,.,.,.,.
COCc1noc([C@@H]2CN(S(=O)(=O)c3ccc(C#N)cc3)C[C@H]2C(N)=O)n1,.,.,-14%,.,.,.
CCNC(=O)COC(=O)c1cc(S(=O)(=O)N2CCCc3ccccc32)ccc1Cl,-6%,-16%,-26%,6%,10%,-94*
CCOC(=O)COc1ccc2c(=O)c(Oc3cc(C)c(Cl)c(C)c3)coc2c1,.,.,7%,.,.,.
O=C(/C=C/c1ccc(-c2ccc(F)cc2)s1)N1CCS(=O)CC1,.,.,10%,.,.,.
CC(Oc1ccccc1)C(=O)Nc1nc2c(s1)C(=O)CC(C)(C)C2 (stereo not given),-6%,-4%,0%,3%,2%,-11
SMILES,DT40 TDP1 no CPT,TDP1 cell CPT,ALOX12 inh,HT1080NT lethal,HT1080 IDH1KD tx,IL-1B inflam inh
Cc1[nH]c2ccccc2c1C1c2ccccc2C(=O)N1CCc1ccccc1 (stereo not given),.,.,-5%,.,.,.
C#CCOCCOCCOCCNc1nc(N2CCOCC2)nc(N2CCN(C(=O)[C@H](CCCCN)n3cc(CCCC)nn3)CC2)n1,1.3µM*,0.21µM*,35µM*,11%,11%,12
CCc1nc(SCC(=O)Nc2cc(OC)ccc2OC)c2c(C)c(C)sc2n1,26µM*,18µM*,1%,?,?,-5
Cc1ccc2cccc(N)c2n1,-11%,-1%,5%,-1%,15%,14
CCc1c(C)c(C#N)c2nc3ccccc3n2c1Nc1cccc(C(F)(F)F)c1,16µM*,16µM*,?,.,.,.
Cc1cccn2c(=O)c(C=NCc3ccco3)c(Nc3ccc(SC(F)F)cc3)nc12,?,26µM*,?,0%,8%,-5
Cc1cc(C)n(-c2ccc(C(=O)Nc3cc(S(=O)(=O)N(C)C)ccc3Cl)cc2)n1,?,16µM*,?,-2%,-7%,-24
CCCOc1ccc(C(=O)NC(=S)Nc2nc3ccccc3s2)cc1,-13%,6%,?,3%,25%,34
CC(/C=C(\NC(=O)c1ccccc1)C(=O)N=Nc1c(O)[nH]c2ccc(C)cc12)=C\c1ccccc1,8.2µM*,8.2µM*,-11%,-7%,-1%[9.24 µM],-8
CN(C)CCCNc1ncnc2scc(-c3ccccc3)c12,?,1%,-18%,-3%,-7%,-7
Cc1cc(C)c(S(=O)(=O)N2CCCCC2CCNC(=O)C(=O)NCc2cccnc2)c(C)c1 (stereo not given),?,12µM*,5%,0%,8%,0
FC(F)(F)c1ccccc1-c1nc(-c2ccncc2)no1,-23%,-10%,20%,0%,-5%,0
Cc1c(C)c2ccc(OC(C)C(=O)NCc3ccc(S(N)(=O)=O)cc3)cc2oc1=O (stereo not given),.,.,-4%,.,.,.
O=C(CCN1CCCCC1)c1ccc2c(c1)OCCO2,16µM*,21µM*,-30%,?,5.6µM*,-86*
COc1ccccc1NC(=O)N1CCCC(Cn2cnc3cccnc32)C1 (stereo not given),.,.,2%,.,.,.
CCCn1cnnc1-c1nc2c([nH]1)CC(c1ccccc1OC)CNC2=O (stereo not given),.,.,46%,.,.,.
Cc1[nH]c(=O)c(C#N)cc1C(=O)N1CCCC2(CCC(=O)N(C3CC3)C2)C1 (stereo not given),.,.,17%,.,.,.
CCOC(=O)c1c(NC(=O)C2c3ccccc3Oc3ccccc32)sc(C(=O)N(CC)CC)c1C,23µM*,18µM*,4%,-9%,-11%,-19
Cc1ccc(C(=O)C(C)OC(=O)c2c(C)noc2C)cc1 (stereo not given),.,.,-6%,.,.,.
Cc1cccc(N(CC(=O)Nc2ccccc2C(=O)NCC2CCCO2)S(C)(=O)=O)c1C (stereo not given),.,.,-35%,.,.,.
